Records with an inconclusive call do not appear. The source made the active and inactive calls. Calls follow the shape of the dose curve; as a rule, active = well fitted inhibition curve with a large enough effect; inconclusive = small, poorly fitted or top-dose-only effect; inactive = flat fitted curve, though single readings scatter.
Tests used:
Assay in all cases: Cytotoxic Profiling of Annotated Libraries Using Quantitative High-Throughput Screening (AID 1296008); also: nearly all actives have a fitted effect of over 60% in size
Details in all cases: Five cell lines viability, CellTiter-Glo ATP luminescence, 48-72 h; max response: hits give low values
CRL-7250 = normal cell line; test system: CRL-7250
Procedure, shortened: (§1)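 Cells exposed to compounds for 48 or 72 hr at 37 degrees Celsius. Viability read as ATP-coupled luminescence with CellTiter-Glo after 10 min at room temperature.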

HEK293 = test system: HEK293
Procedure, shortened: as §1

HaCat = test system: HaCat
Procedure, shortened: as §1

KB-3-1 = test system: KB-3-1
Procedure, shortened: as §1

NIH3T3 = test system: NIH3T3
Procedure, shortened: as §1

Measured: max response
% is scaled to controls: 0 for no effect and ±100 for the full control effect.

COc1cc(C2OCC3(O)C(c4ccc(O[C@@H]5O[C@H](CO)[C@@H](O)[C@H](O)[C@H]5O)c(OC)c4)OCC23O)ccc1O (stereo not given in full)
inactive: CRL-7250 | HEK293 -0.768% | HaCat | KB-3-1 7.65% | NIH3T3

C=C[C@H]1[C@H](O[C@@H]2O[C@H](CO)[C@@H](O)[C@H](O)[C@H]2O)OC=C(C(=O)OC)[C@H]1CC=O
inactive: CRL-7250 3.16% | HEK293 -0.876% | HaCat 4.35% | KB-3-1 | NIH3T3

Cc1ccc2nc(NC(=O)CSc3nc4c(c(=O)n3-c3ccc(F)cc3)SCC4)sc2c1
inactive: CRL-7250 -14.2% | HEK293 -0.604% | HaCat 1.13% | KB-3-1 9.39% | NIH3T3

C=CCC1=C[C@]2(OC)[C@H](C)[C@@H](c3ccc(OC)c(OC)c3)O[C@]2(OC)CC1=O
inactive: CRL-7250 4.13% | HEK293 -10.4% | HaCat -0.368% | KB-3-1 | NIH3T3

C=C(CCO)C(=O)OCC1OCC(OC(=O)C(=C)CCO[C@@H]2O[C@H](CO)[C@@H](O)[C@H](O)[C@H]2O)C(O)C1O (stereo not given in full)
inactive: CRL-7250 -6.14% | HEK293 0.294% | HaCat | KB-3-1 4.34% | NIH3T3 -5.54%

CC(C)=CCC(O)[C@](C)(O)C1[C@H](O)C[C@@]2(C)C3CC=C4C(C[C@H](O)[C@@H](O[C@@H]5O[C@H](CO)[C@@H](O)[C@H](O)[C@H]5O)C4(C)C)[C@]3(C)C(=O)C[C@]12C (stereo not given in full)
inactive: CRL-7250 4.58% | HEK293 -6.78% | HaCat -8.01% | KB-3-1 | NIH3T3

CC1(C)CCCC2(C)c3c4c(c(=O)oc(=O)c3=CCC12)=CCC1C(C)(C)CCCC41C (stereo not given)
inactive: CRL-7250 -2.61% | HEK293 2.74% | HaCat 0.0105% | KB-3-1 | NIH3T3

C=C(CO)C(=O)O[C@H]1C[C@@]23O[C@@H]2CC/C(=C/[C@H]2OC(=O)C(=C)[C@H]12)CO[C@H]3O
inactive: CRL-7250 | HEK293 -24.8% | HaCat | KB-3-1 | NIH3T3 2.84%

From PubChem BioAssay (NCATS)
